Assay outcomes: PubChem, National Center for Advancing Translational Sciences (NCATS)
HT1080 IDH1KD tx: kills HT-1080 cells with IDH1 knockdown | HT-1080 IDH1 knockdown viability, ATP luminescence, 48 h | Potency, µM (series often up to 46.1 µM), for inactives: at the highest dose activity, negative = toxicity, most hits filed as cytotoxic | actives 2% (n = 360,000) | AID 686971;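 note: 0% = DMSO wells and -100% = cell-free medium wells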
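HT-1080-IDH1KD cells (IDH1 knocked down), 750/well in RPMI with 5% FBS, treated with compound 48 h at 37 degrees C. Viability by CellTiter-Glo luminescence, normalised to DMSO and no-cell wells; concentration-response curves classed.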
DT40 TDP1 CPT: DT40-hTDP1 cell growth loss with CPT; chicken DT40 Tdp1-/-;hTDP1 cells + 20 nM CPT, ATP luminescence, 48 h; Potency, µM (highest dose often 46.2 µM), without a hit: at the highest dose activity change, negative = growth inhibition, most hits filed as inhibitors; actives 12% (n = 420,000); AID 686979; note: nearly all actives have a fitted effect of over 55% in size
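Chicken DT40 Tdp1-/- cells stably complemented with human TDP1 were seeded at 400 cells/well in medium containing 20 nM camptothecin, exposed to pin-transferred compounds, and grown at 37 °C for at least 48 hr. Viability was read as ATP luminescence.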
DT40 TDP1 no CPT: qHTS for Inhibitors of human tyrosyl-DNA phosphodiesterase 1 (TDP1): qHTS in cells in absence of CPT | actives 15% (n = 420,000) | AID 686978, 2013 | DT40 Tdp1-/- hTDP1 cells, no CPT, ATP luminescence, 48 h | Potency, µM (highest dose often 46.2 µM), inactives show top-dose activity change, negative = growth inhibition, hits mostly inhibitors; note: nearly all actives have a fitted effect of over 55% in size
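Growth of hTDP1-complemented DT40 Tdp1-knockout cells is measured by ATP luminescence after at least 48 hr compound exposure at 37 °C, with DMSO substituting for the 20 nM CPT used in the parallel screen.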
KB-V1 MDR tox: KB-V1 MDR subline cytotoxicity; KB-V1 MDR cells viability, CellTiter-Glo, 72 h; Potency, µM (titrated, usually from 46.1 µM), hits mostly cytotoxic; actives 3.4% (n = 400,000); AID 1347076; note: nearly all actives have a fitted effect of over 60% in size
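Cytotoxicity toward P-gp-expressing KB-V1 cells was determined as loss of CellTiter-Glo luminescence after 72 h at 37 degrees C. Compounds were tested in quantitative HTS format across a concentration range, with curves fitted to normalized data.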
HT1080NT lethal: kills 2HG-producing HT-1080-NT fibrosarcoma cells | HT-1080-NT fibrosarcoma viability, CellTiter-Glo ATP luminescence, 48 h | Potency, µM (highest dose often 46.1 µM), for inactives: top-dose activity, negative = less viability, actives largely listed as cytotoxic | actives 1.6% (n = 360,000) | AID 686970;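 note: NT is the 2HG producing partner of a matched IDH1 knockdown line; 0% = DMSO-treated cells and -100% = media-only wells without cells; nearly all actives have a fitted effect of over 55% in size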
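Fibrosarcoma NT cells, 750 per well in 5% FBS RPMI, were exposed to compound for 48 hours. Viability: CellTiter-Glo luminescence.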
KB-3-1 cytotox: kills parental KB-3-1 adenocarcinoma cells; KB-3-1 viability, CellTiter-Glo ATP luminescence, 72 h; Potency, µM (titrated, usually from 46.1 µM), hits mostly cytotoxic; actives 1.4% (n = 400,000); AID 1347075; note: nearly all actives have a fitted effect of over 60% in size
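Viability of parental KB-3-1 cells, measured by CellTiter-Glo luminescence, followed a 72 h incubation at 37 °C with pinned compounds in phenol-red-free DMEM containing 10% FBS.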
* marks the source's active call; other numbers are inactive results; i = inactive; ? = inconclusive; nt = not tested or not shown; ! = not active in a repeat; [ ] = dose if it differs, or a comment. The list is not random: actives were taken first. Their share in the collection is about 19%. Calls come from the whole dose curve; as a rule, active = well fitted curve in the direction sought with a large enough effect; inconclusive = small, poorly fitted or top-dose-only effect, or another doubt; inactive = no such curve, though single readings can be large; an effect the other way counts as inactive or inconclusive. Unless noted, % is set by controls: 0 for no effect and ±100 for the full control effect; potency is the fitted concentration of half-maximal effect.

SMILES | HT1080 IDH1KD tx | DT40 TDP1 CPT | DT40 TDP1 no CPT | KB-V1 MDR tox | HT1080NT lethal | KB-3-1 cytotox
Cc1ccn2c(Nc3ccc(F)cc3)c(-c3ccccn3)nc2c1 | nt | 10µM* | 13µM* | ? | nt | i
C/C(=N\OCC(=O)NCC(F)(F)F)c1cc2ccccc2o1 | 14% | ? | ? | i | 21% | i
CCCCC1=CC2=CC(=O)C(C)(OC(=O)CC)C(=O)C2=CN1C(CO)CO (configuration not stated) | 15% | 5% | 2% | i | 10% | i
COCc1ccc(C(=O)NCC2(N3CCCCC3)CCCCC2)cc1 | 21% | ? | 23µM* | i | ? | i
O=C(NCCSc1c[nH]c2ccccc12)c1ccccc1Cl | nt | -18% | ? | ? | nt | i
Clc1ccc(-c2noc(-c3cccnc3NCc3ccco3)n2)cc1 | nt | 2% | 4% | i | nt | i
COc1cc(F)ccc1-c1cc(C(=O)Nc2ccc(C)c(NS(C)(=O)=O)c2)[nH]n1 | 5% | ? | -22% | i | -18% | i
COCCCNC(=O)CCc1c(C)nc2c(c(C)nn2-c2ccc(C)cc2)c1C | 8% | ? | -28% | ? | 10% | i
Cc1ccc(S(=O)(=O)CCC(=O)c2ccc(F)cc2)cc1 | ? | 4.1µM* | 2.6µM* | i | ? | i
CN(C)S(=O)(=O)c1ccc(C(=O)Nc2nnc(-c3ccc4c(c3)CCCC4)o2)cc1 | -26% | 2.9µM* | 5.2µM* | i | -29% | ?
CC1(C)C[C@@H]2C[C@@](C)(CN2C(=O)c2cc(COc3cccc(C(F)(F)F)c3)on2)C1 | -30% | ? | 18µM* | ? | -29% | ?
CCCCCCn1c(COc2ccccc2F)nnc1SCC(=O)N1c2ccccc2NC(=O)C1(C)C | ? | 23µM* | 16µM* | ? | -2%[9.24 µM] | ?
CNS(=O)(=O)c1cnccc1N1CCN(c2cccc(Cl)c2)CC1 | 1% | -9% | ? | i | -10% | i
COc1ccc(-c2cc(C(F)(F)F)nc(SCC(=O)NCc3cccs3)n2)cc1OC | 0% | ? | ? | ? | 0% | i
CCC(=O)N1CCc2cc(S(=O)(=O)Nc3ccc4c(c3)OCCO4)ccc21 | ? | 9.2µM* | 5.2µM* | i | -15% | i
COc1cccc(/C=N/n2c(=S)n(C)c3cc(C)c(C)cc32)c1OC | -1% | ? | ? | 16µM* | -3% | i
O=S(=O)(c1ccccc1)c1nc(-c2ccc(F)cc2)oc1NCc1ccccc1 | nt | -19% | ? | i | nt | i
CC(C)(C)NC(=O)C(C1CC1)n1c(=O)c(-c2cc3ccccc3[nH]2)nc2ccccc21 (configuration not stated) | ? | 18µM* | ? | ? | ? | ?
COc1ccccc1-n1cnnc1SCC(=O)Nc1cc(C(C)(C)C)nn1-c1ccccc1 | -1% | 10µM* | 13µM* | i | 18% | i
CSc1ccccc1C(=O)N1CCN(c2cccc(Cl)c2)CC1 | 23µM* | ? | ? | 16µM* | ? | i
Cc1ccc(CNC(=O)c2cc(-c3ccc(C)c(C)c3)nc3ccccc23)cc1 | nt | ? | ? | i | nt | i
CCN(CC)C1=CC2=CC(=C(C#N)C#N)CCC2CC1 (configuration not stated) | 8% | -14% | ? | ? | 4% | i
O=C(CCCCn1c(=O)c2ccccc2n(Cc2ccc(Cl)cc2)c1=O)NCc1ccco1 | -17%[9.24 µM] | ? | 16µM* | 4.6µM* | ? | 15µM*
O=C(Nc1ccc([N+](=O)[O-])cc1)Nc1ccon1 | 0.73µM* | 0.41µM* | 0.33µM* | 6.5µM* | 1.2µM* | 0.58µM*
Cn1c(CSc2ncccn2)nnc1SCC(=O)N1CCCC1 | 0% | -22% | 12% | ? | 0% | i
SMILES | HT1080 IDH1KD tx | DT40 TDP1 CPT | DT40 TDP1 no CPT | KB-V1 MDR tox | HT1080NT lethal | KB-3-1 cytotox
COC(=O)c1ccc(Cl)c(NC(=O)C2CCN(S(=O)(=O)Cc3ccccc3)CC2)c1 | nt | -24% | -14% | i | nt | i
COc1ccc2nc3n(c(=O)c2c1)-c1ncccc1C(=O)NC3CC(C)C (configuration not stated) | 2% | 14% | 5% | ? | 17% | i
CC(C)=CCC12Oc3cc(O)ccc3C1(O)Oc1cc3c(c(O)c1C2=O)C=CC(C)(C)O3 (configuration not stated) | -15% | 26µM* | ? | i | -27% | i
CCCCNc1nc(NCc2ccccc2)nc2ccccc12 | 16µM* | 21µM* | 8.2µM* | ? | ? | ?
Cc1c(Cl)cccc1NC(=O)CNCc1ccccc1F | 15% | -14% | 13% | i | 10% | i
CCc1ccccc1NC(=O)Cn1c(=O)n(-c2ccc(C)c(C)c2)c(=O)c2oc3ccccc3c21 | nt | 15µM* | ? | nt | nt | nt
COc1ccc(CNC(=O)CN2C(=O)COc3ccc(S(=O)(=O)N4CCCCC4)cc32)cc1 | -5% | -1% | 28% | i | -3% | i
Cc1ccc(NC2=C(N3CCOCC3)C(=O)c3ccccc3C2=O)cc1 | ? | 21µM* | 26µM* | ? | ? | i
COc1ccccc1-c1nccc(NCc2cccc(C)c2)n1 | nt | 16µM* | 10µM* | nt | nt | nt
CN(CC(=O)NC1CCCCCC1)S(=O)(=O)c1ccccc1 | -9% | -7% | -1% | i | 0% | i
CCOC(=O)N1CC=C2C(C#N)=C(N)C(C#N)(C#N)[C@H](c3ccc(OCC)c(OCC)c3)[C@H]2C1 | ? | ? | -28% | 8.2µM* | -4% | i
COCCNC(=O)CCCn1c(=O)c2ccccc2n(Cc2ccccc2C#N)c1=O | 3% | 10% | 15% | i | -2% | i
Cc1cc(C)c2nc(N3CCC(C(=O)N4CCN(C(=O)c5ccco5)CC4)CC3)sc2c1 | -12% | ? | 15µM* | ? | -4% | i
C[C@@]12CCC3[C@@](CC[C@@H]4[C@](C)(C(=O)O)CCC[C@@]34C)(C[C@H]1O)C2 (some centres not stated) | 0% | 0% | 2% | i | 2% | i
C[C@]12CCC(=O)C=C1CC[C@@H]1[C@@H]2CC[C@@]2(C)[C@H]1CC[C@]2(O)C(=O)CO | 10% | ? | ? | i | -1% | i
Cc1ccc(OCCCCNC(C)(C)C)c([N+](=O)[O-])c1 | -1% | ? | ? | 23µM* | -2% | i
Cc1ccc(CNC(=O)CCC(=O)Nc2nnc(C(C)C)s2)cc1 | 26% | 4% | 0% | ? | 2% | i
